These results are taken from the supplement of paper PMC6555819.

What all share (assay): PBM binding z-score (relative to random genomic background probes); higher = stronger binding; sequences stand for … in GC…GCGATTGACAGCGTAGAATGAAGG
Test [1] deals with RARb homodimer (NR concentration 270 nM). In outline: (§1)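 Antibodies against each partner of ligand-free nuclear receptor dimers (one per run) detected binding on custom Agilent 4×180K protein-binding microarrays after 1 h incubation. The double-stranded probes had 34-nt variable regions carrying direct-repeat seeds, single-nucleotide variants, half-site ablations and random human genomic background sequences. Binding z-scores, from regression-normalized fluorescence, use the random background probes as reference.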

For test [2], the system named is RARg:RXRa (NR concentration 270 nM, RXRa partner concentration 90 nM). In outline:
as §1

In test [3] the test system is RARg homodimer (NR concentration 270 nM). The method, boiled down: as §1
In test [4] the test system is RXRa DBDmut IVT, anti-RXR (DBD mutation: RXRa K156A/R161A, NR concentration 90 nM). In outline:
as §1

The test system of test [5] is RXRa homodimer (NR concentration 180 nM). The method, boiled down:
as §1

In test [6] the test system is THRa:RXRa (NR concentration 90 nM, RXRa partner concentration 90 nM). The method, boiled down:
as §1

In test [7] the test system is THRa homodimer (NR concentration 90 nM). In outline:
as §1

The test system of test [8] is VDR homodimer (NR concentration 270 nM). The method, boiled down:
as §1

In the case of TCTTGTAGATCAGCTGGTTAAGAAAGCTGGCCAA, the PBM binding z-score in test [1] is -0.771; in test [2] it was -0.465; in test [3] it was -0.758; in test [4] it was 0.269; in test [5], -0.351; in test [6], -0.515. Also, the PBM binding z-score was -1.3 in test [7] and -0.694 in test [8].
As to CCTAGTTGGTCAGGAGTTCACACACCGGATATGA, the PBM binding z-score worked out at 3.04 in test [1]; 3.12 in test [2]; 2.47 in test [3]; 2.09 in test [4]; 2.32 in test [5]; 1.5 in test [6]. Further, the PBM binding z-score in test [7] came to 1.07; in test [8], 4.81.
For the sequence CCTTACGGGTCAAGGTTAGAGCACGGGTGGTACG, the PBM binding z-score in test [1] is 3.19; in test [2], 4.77; in test [3], 4.65; in test [4] it was -0.0809; in test [5] it was 4.97; in test [6], 2.94. Besides, the PBM binding z-score in test [7] was 0.656; in test [8] it was 1.05.
For TTACCAAGCTGAGCTGAGGTCGTTGATCCAACTC, the PBM binding z-score in test [1] was 0.0127; in test [2] it was -0.204; in test [3], -0.865; in test [4], 0.00802; in test [5] it was 0.266; in test [6], 2.08. Moreover, the PBM binding z-score in test [7] stood at 1.17; in test [8] it was 0.915.
In the case of TCTTGTAGGTCAACAGGAGGTTAAGAAAGATCGA, the PBM binding z-score in test [1] is 3.98; in test [2] it was 6.27; in test [3] it was 5.18; in test [4] it was 1.42; in test [5] it was 4.53; in test [6] it was 3.41. Moreover, the PBM binding z-score in test [7] was 0.603; in test [8], 0.658.
For TATCGGAGGACACGAAAGGTCAGAGCTCGACATC, the PBM binding z-score in test [1] came out at 5.03; in test [2] it was 4.79; in test [3] it was 5.31; in test [4], 0.361; in test [5], 4.07; in test [6], 3.95. Besides, the PBM binding z-score in test [7] is 1.59; in test [8], 1.67.
As for ACTCGGAGGACAAAGGTCAGAGCGACGCCAGTGA, the PBM binding z-score in test [1] was determined as 4.63; in test [2], 6.19; in test [3] it was 5.38; in test [4], 1.24; in test [5] it was 5.37; in test [6] it was 3.66. The PBM binding z-score in test [7] is 0.5; in test [8] it was 1.18.
